Reference: PubChem BioAssay AID504333 (National Center for Advancing Translational Sciences (NCATS), 2011)
Among all 360,000 compounds or so, about 16,000 (4.4%) were called active. Entries that show only a call come without a potency. Not shown: some 9% with an inconclusive outcome. The call rests on the fitted dose curve; in most records, active means well fitted inhibition curve with a large enough effect; inconclusive means small, poorly fitted or top-dose-only effect; inactive means no such curve, though single readings can be large or run the other way. Only a selection was taken, and actives are over-represented in it overall.

What follows are compounds tested against Bromodomain adjacent to zinc finger domain protein 2B (Homo sapiens) (UniProt Q9UIF8) (assay: qHTS Assay for Inhibitors of BAZ2B). Details: AlphaScreen BAZ2B-H3K14Ac peptide displacement; series mostly up to 114 µM.
In short: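 Compounds, titrated to a top concentration of 110 uM, were incubated 30 min at room temperature with preformed BAZ2B/acetyl-K14 H3 peptide complex (50 nM each). Proximity signal was measured by AlphaScreen after 20 min with beads.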
Further: nearly all actives have a fitted effect of over 60% in size.
Potency means the concentration at half of the fitted maximal effect.

Chain of Bromodomain adjacent to zinc finger domain protein 2B (Homo sapiens) (Q9UIF8 whole entry, looked up, the tested form may be a part): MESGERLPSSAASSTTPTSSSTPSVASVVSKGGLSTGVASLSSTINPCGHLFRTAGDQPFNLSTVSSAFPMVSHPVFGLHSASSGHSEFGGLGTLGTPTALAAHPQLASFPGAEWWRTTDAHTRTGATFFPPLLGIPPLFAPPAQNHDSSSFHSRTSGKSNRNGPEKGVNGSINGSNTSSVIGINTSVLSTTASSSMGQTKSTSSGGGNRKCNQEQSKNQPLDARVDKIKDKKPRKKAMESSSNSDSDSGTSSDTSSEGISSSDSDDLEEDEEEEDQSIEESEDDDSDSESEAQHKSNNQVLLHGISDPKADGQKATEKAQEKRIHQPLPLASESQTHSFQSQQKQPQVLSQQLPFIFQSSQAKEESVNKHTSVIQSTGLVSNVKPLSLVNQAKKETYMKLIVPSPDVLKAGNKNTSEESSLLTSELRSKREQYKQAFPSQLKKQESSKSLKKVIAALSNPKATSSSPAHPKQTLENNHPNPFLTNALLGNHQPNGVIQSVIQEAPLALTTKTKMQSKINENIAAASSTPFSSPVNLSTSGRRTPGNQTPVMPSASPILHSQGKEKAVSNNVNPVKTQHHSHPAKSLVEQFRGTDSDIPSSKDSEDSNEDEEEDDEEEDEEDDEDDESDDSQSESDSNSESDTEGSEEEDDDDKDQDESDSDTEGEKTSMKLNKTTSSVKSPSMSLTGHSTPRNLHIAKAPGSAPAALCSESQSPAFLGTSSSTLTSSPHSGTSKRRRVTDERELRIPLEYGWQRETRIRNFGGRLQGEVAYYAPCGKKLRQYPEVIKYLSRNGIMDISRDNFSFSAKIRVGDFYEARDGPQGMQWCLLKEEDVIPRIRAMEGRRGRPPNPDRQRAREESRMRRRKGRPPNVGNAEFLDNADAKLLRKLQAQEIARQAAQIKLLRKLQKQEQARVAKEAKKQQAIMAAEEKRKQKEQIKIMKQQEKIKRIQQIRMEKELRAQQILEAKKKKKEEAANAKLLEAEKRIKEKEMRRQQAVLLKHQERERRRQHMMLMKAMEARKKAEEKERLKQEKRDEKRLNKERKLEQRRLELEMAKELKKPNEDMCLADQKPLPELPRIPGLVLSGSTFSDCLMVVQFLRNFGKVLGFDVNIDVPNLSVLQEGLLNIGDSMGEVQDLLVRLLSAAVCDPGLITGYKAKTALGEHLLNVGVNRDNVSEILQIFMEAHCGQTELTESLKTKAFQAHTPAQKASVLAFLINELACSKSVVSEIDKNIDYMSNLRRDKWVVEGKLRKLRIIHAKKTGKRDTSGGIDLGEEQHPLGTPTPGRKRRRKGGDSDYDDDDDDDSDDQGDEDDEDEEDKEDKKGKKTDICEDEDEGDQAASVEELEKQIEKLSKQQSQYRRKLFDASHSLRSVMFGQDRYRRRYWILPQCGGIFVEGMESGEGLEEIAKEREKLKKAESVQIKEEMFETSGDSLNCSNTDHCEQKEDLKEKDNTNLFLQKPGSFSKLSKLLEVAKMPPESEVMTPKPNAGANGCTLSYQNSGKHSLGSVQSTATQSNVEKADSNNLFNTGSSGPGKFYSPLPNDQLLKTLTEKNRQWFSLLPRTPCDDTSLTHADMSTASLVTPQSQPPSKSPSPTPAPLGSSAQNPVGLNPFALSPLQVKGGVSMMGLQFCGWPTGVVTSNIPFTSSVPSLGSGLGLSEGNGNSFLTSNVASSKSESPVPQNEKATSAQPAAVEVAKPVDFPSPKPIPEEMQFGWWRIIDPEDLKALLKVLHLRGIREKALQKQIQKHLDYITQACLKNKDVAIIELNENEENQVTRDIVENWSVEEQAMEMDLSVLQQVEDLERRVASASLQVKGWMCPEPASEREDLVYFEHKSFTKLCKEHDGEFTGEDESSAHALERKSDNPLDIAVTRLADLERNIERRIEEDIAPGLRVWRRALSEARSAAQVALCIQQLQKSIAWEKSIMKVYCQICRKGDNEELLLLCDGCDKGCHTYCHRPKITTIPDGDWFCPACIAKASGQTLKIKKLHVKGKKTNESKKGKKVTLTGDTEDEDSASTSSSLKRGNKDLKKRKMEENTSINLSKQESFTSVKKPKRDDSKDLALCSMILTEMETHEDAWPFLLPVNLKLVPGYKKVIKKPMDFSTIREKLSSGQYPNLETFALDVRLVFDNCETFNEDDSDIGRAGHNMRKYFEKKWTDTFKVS

Structure (SMILES)	Potency
CCOC(=O)c1ccc(NC2=CC(c3ccc(OCC)cc3)N(c3ccc(C(=O)OCC)cc3)C2=O)cc1 (configuration not stated)	inactive
O=C(CCS(=O)(=O)c1ccc(Br)cc1)NCCc1ccc(Cl)cc1	50.1 µM (active)
COc1ccc(NC(=O)CSc2nc(C)cs2)cc1	inactive
c1ccc(-c2ccc(OCCN3CCOCC3)cc2)cc1	inactive
Cc1ccc(SCC(=O)Nc2ccc3oc(-c4ccccc4C)nc3c2)cc1	inactive
O=C(NC1CCCC1)C(=O)c1c[nH]c2ccccc12	inactive
COc1ccc(OC)c2[nH]c(=O)c(CCNC(=O)C(=O)c3c[nH]c4ccccc34)cc12	56.2 µM (active)
CN1C(=O)c2[nH]nc(-c3ccc(F)cc3)c2C1c1ccccn1 (configuration not stated)	inactive
Oc1ccc(N=Cc2sc3ccccc3c2Cl)cc1	31.6 µM (active)
COc1ccc(CCNC(=O)c2cc3cccc4c3n2CC(C)S4)c(OC)c1OC (configuration not stated)	inactive
CN=C1S/C(=C\c2c(OC)cc(OC)cc2OC)C(=O)N1C	inactive
O=C(NCCc1ccco1)c1nn(Cc2ccccc2)c(=O)c2ccccc12	50.1 µM (active)
CC(=O)N1CCN(c2ccc(NCc3ccc(C(C)C)cc3)cc2)CC1	35.5 µM (active)
Cc1ccccc1CNC(=O)CCc1cn(Cc2ccccc2C)c2ccccc12	inactive
CC(C)c1ccc(Cn2c(COc3ccccc3)nc3ccccc32)cc1	inactive
COc1ccc(/C=C2\SC(=S)N(CC(=O)NNC(=O)c3ccncc3)C2=O)cc1	inactive
Cc1cc(C)c(/C=C/c2onc(C)c2S(=O)(=O)N2CCC(C(=O)Nc3ccc(Cl)cc3C)CC2)c(C)c1	inactive
Fc1ccc(-c2nn(-c3ccccc3Cl)c3c2cnc2ccccc23)cc1	inactive
COc1cccc(CNC(=O)c2ccc3c(c2)sc2nc(-c4cccc(OC)c4)cn23)c1	inactive
COc1ccc(Cl)cc1NC(=O)CCn1c(=O)c2cccn2c2ccccc21	inactive
CCOc1ccccc1NC(=O)c1ccc2c(c1)CCN2S(=O)(=O)c1ccc(C)cc1	inactive

Structure (SMILES)	Potency
COc1ccc(-c2cn3nc(N4CCC(C(=O)Nc5cccc(C)c5C)CC4)sc3n2)cc1	inactive
Cc1cc(F)ccc1S(=O)(=O)N1CCCOC1CNC(=O)C(=O)NCCC1=CCCCC1 (configuration not stated)	inactive
C[n+]1ccc(/C=C/c2c[nH]c3ccccc23)cc1	44.7 µM (active)
Cc1ccccc1C(=O)Nc1cc(C)c(O)c(-c2nc3ccccc3o2)c1	inactive
Cc1c2cnn(-c3ccccc3)c(=O)c2c(C)n1C(C)C(=O)Nc1ccc(Br)cc1F (configuration not stated)	inactive
COc1ccccc1NC(=O)CN(c1ccccc1OC)S(=O)(=O)c1ccccc1	inactive
O=C(NCc1ccccc1)c1cccc(NC(=O)N2CCSc3ncccc32)c1	inactive
CSc1nnc(NC(=O)c2nc(S(=O)(=O)Cc3ccc(C)cc3)ncc2Cl)s1	56.2 µM (active)
Cc1ccccc1CNC(=O)c1cccc(NC(=O)c2nsc3ccccc23)c1	inactive
CCC1=Nc2cc(C(=O)NCC(C)c3ccccc3)ccc2Sc2ccc(C)cc21 (configuration not stated)	inactive
CCOc1ccccc1/C=c1\sc2nc(-c3ccco3)nn2c1=O	50.1 µM (active)
Cc1cc(C)cc(-n2ccnc2SCC(=O)Nc2nc3ccccc3s2)c1	inactive
Cc1cccc(N2CCN(C(=O)c3cnc(N4CCCC4)nc3C)CC2)c1C	inactive
CCOC(=O)c1ccc(NC(=O)CCn2cnnn2)cc1	inactive
CC(C)(C)NC(=O)COC(=O)c1cc(Cl)ccc1[N+](=O)[O-]	inactive
CCc1ccc(Sc2cc(C(=O)NCCCOC(C)C)c3ccccc3n2)cc1	inactive
CC1CC(C)CN(S(=O)(=O)c2cccc3nonc23)C1 (configuration not stated)	inactive
Clc1cccc(N=C2NN=C(c3ccc4c(c3)OCCO4)CS2)c1	inactive
Cc1ccc2c(Cl)c(C(=O)Nc3nn[nH]n3)sc2c1	50.1 µM (active)
C#CCOCCOCCOCCNc1nc(N2CCN(C(=O)C(Cc3ccc(O)cc3)n3cc(C(N)CC(C)C)nn3)CC2)nc(N2CCN(C(=O)C(Cc3ccc(O)cc3)n3cc(C(N)C(C)CC)nn3)CC2)n1 (configuration not stated)	56.2 µM (active)
CCCCn1c(=O)c(CCC(=O)OCC(=O)Nc2ccc(C)c(Cl)c2)nc2ccccc21	inactive

Structure (SMILES)	Potency
CCc1cnc2c(c1SCC(=O)N1CCC(C)CC1)c(=O)n(C)c(=O)n2C	inactive
CCOC(=O)C1CCCN(C(=O)Cn2ncc3c(C)n(Cc4ccc(F)cc4)c(C)c3c2=O)C1 (configuration not stated)	inactive
COc1ccc(NC(=O)Nc2cccc(-c3noc(C)n3)c2)cc1	inactive
Cc1cccc(C(=O)Nc2ccc(S(=O)(=O)N3CCCCC3c3cccnc3)cc2)c1 (configuration not stated)	inactive
O=C(COc1ccc(Cl)cc1Cl)N/N=C/c1ccccn1	inactive
COc1ccc(C2NC(=O)c3ccccc3N2)cc1 (configuration not stated)	inactive
Cc1ccsc1/C=N/Nc1ccc(Cl)nn1	inactive
COc1ccc2c(c1)C=C(C(=O)NCc1cc(Br)ccc1OC)CO2	inactive
Cc1ccc2nc(N3CCN(c4cccc(Cl)c4)CC3)c3nnnn3c2c1	inactive
O=C(Nc1ccc(F)cc1F)c1cnn(-c2ccc(F)cc2)c1-n1cccc1	inactive
COc1ccc(CNC(=O)/C(C#N)=C/c2cccc(OC)c2OC)cc1	inactive
COc1ccc(/C=N/OCC(=O)N(Cc2ccccc2)c2ccccc2C(=O)O)cc1	inactive
O=C(O)c1cscn1	20 µM (active)
COc1ccc(Cl)cc1S(=O)(=O)N1CCN(CC(=O)C(C)(C)C)CC1	inactive
CCC(=O)Nc1cccc(C(=O)OCc2cc(=O)n3nc(CC)sc3n2)c1	inactive
CS(=O)(=O)c1ccc2c(c1)SC1=NC(=O)/C(=C/c3ccco3)C(=N)N12	50.1 µM (active)
Cc1ccc(NC(=O)CSc2nc3ccccc3c3nc(CCn4cncc4C)nn23)cc1F	inactive
COc1ccc(C(=O)CCc2ccccc2O)c(OC)c1	inactive
Cc1ccc(Cl)cc1NC(=O)CCS(=O)(=O)c1ccc(Br)s1	inactive
Cc1cc(C(=O)N/N=C/c2ccccn2)c2ccccc2n1	inactive
